These results are taken from the supplement of paper PMC10670038.

Structures can show the parent of a compound that is named as a salt. ± gives the standard deviation of the averaged measurements. In all, about 2,000 compounds were measured (“relative cell viability vs DMSO, compound alone”: median about 1.1, lowest 2% from about 0.29 on). Only a selection was taken, and the lowest values are over-represented in it overall.

The assay relates to TE10. As to the kind of experiment: relative cell viability vs DMSO, compound alone (fraction); TE10 is an esophageal squamous carcinoma line; higher = less cytotoxic. The conditions noted are these: 2 µM; 48 h. The procedure:
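TE10 ESCC cells (1,000/well, 384-well plates) were treated with Selleck bioactive library compounds at 2 uM alone for 48 h. Viability was read by CellTiter-Glo and expressed relative to DMSO wells. Two technical replicates (A, B).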
As for `C[N+]1(C)CCC(=C(c2ccccc2)c2ccccc2)CC1` [Diphemanil Methylsulfate], the relative cell viability is 0.918 ± 0.097. `OCCOCCN1CCN(C2=Nc3ccccc3Sc3ccccc32)CC1` [Quetiapine Fumarate] showed a relative cell viability of 1.079 ± 0.0073. `Cc1cc(/C=C2/SC(=S)NC2=O)c(C)n1-c1cccnc1` [Optovin] yielded a relative cell viability of 1.06 ± 0.031.

Turning to `C[C@@H](O)[C@H]1C(=O)N2C(C(=O)OCOC(=O)C(C)(C)C)=C(SC3CN(C4=NCCS4)C3)[C@H](C)[C@H]12` [Tebipenem Pivoxil], the relative cell viability came to 1.14 ± 0.037. With `C[C@@]12C[C@@]3(O)O[C@@H](O1)[C@]1(COC(=O)c4ccccc4)[C@H]3C[C@@]12O[C@@H]1O[C@H](CO)[C@@H](O)[C@H](O)[C@H]1O` [Paeoniflorin], the relative cell viability was 1.04 ± 0.029. On to `CC(C=CC(=O)NO)=CC(C)C(=O)c1ccc(N(C)C)cc1` (stereo unspecified) [Trichostatin A (TSA)], for which the relative cell viability turned out to be 0.0876 ± 0.0041. The result for `CN(C)c1ccc(C(=O)NCCCCCCC(=O)NO)cc1` reads 0.627 ± 0.043. The result for `COC1C(O)CC(=O)OC(C)CC=CC=CC(OC2CCC(N(C)C)C(C)O2)C(C)CC(CC=O)C1OC1OC(C)C(OC2CC(C)(O)C(O)C(C)O2)C(N(C)C)C1O` (stereo unspecified) [Spiramycin] reads 1.11 ± 0.04; that for `C[C@H](CCC(=O)O)[C@H]1CC[C@H]2[C@@H]3[C@@H](O)C[C@@H]4C[C@H](O)CC[C@]4(C)[C@H]3CC[C@]12C` [Ursodiol], 0.96 ± 0.08; that for `COCCCOc1cc(C[C@@H](C[C@H](N)[C@@H](O)C[C@H](C(=O)NCC(C)(C)C(N)=O)C(C)C)C(C)C)ccc1OC` [Aliskiren Hemifumarate], 1.19 ± 0.037. `COc1ccc(-c2ccc3c(N4CCOC[C@@H]4C)nc(N4CCOC[C@@H]4C)nc3n2)cc1CO` yielded a relative cell viability of 0.4942 ± 0.0022. The value for `C[C@H](NC(=O)/C(C#N)=C/c1cccc(Br)n1)c1ccccc1` was 1.14 ± 0.032; that for `N#CC(=Cc1ccc(O)c(O)c1)C(=O)NCc1ccccc1` [AG-490 (Tyrphostin B42)] was 1.196 ± 0.001. The compound `CCC[C@H](NC(=O)/C(C#N)=C/c1cccc(Br)n1)c1ccccc1` [Degrasyn (WP1130)] gave a relative cell viability of 0.206 ± 0.019. The result for `COc1c(C)c(C(=O)c2ccc(N)c(C(=O)O)c2)n2ccccc12` reads 1.04 ± 0.041; that for `N#C[C@@H]1C[C@@H]2C[C@@H]2N1C(=O)[C@@H](N)C12CC3CC(CC(O)(C3)C1)C2` [Saxagliptin], 1.02 ± 0.083.

Compound `O=C1c2ccccc2-c2n[nH]c3cccc1c23` gave a relative cell viability of 1.27 ± 0.0019. Compound `CCN=C1N[C@@H]2[C@@H](O)[C@H](O)[C@@H](CO)O[C@@H]2S1` [Thiamet G] had a relative cell viability of 1.04 ± 0.037. In the case of `OCc1ccc(-c2ccc(-c3ccc(CO)s3)o2)s1`, the relative cell viability is 0.0807 ± 0.0069. `Cc1c(Cc2ccc3ccccc3n2)c2cc(F)ccc2n1CC(=O)O` showed a relative cell viability of 1.08 ± 0.054. The result for `CCOC(=O)[C@H](CCc1ccccc1)N[C@H]1CCCN2CCC[C@@H](C(=O)O)N2C1=O` [Cilazapril Monohydrate] reads 1.011 ± 0.004; that for `Nc1nc2c(ncn2[C@@H]2O[C@H](CO)[C@@H](O)[C@H]2O)c(=O)[nH]1` [Guanosine], 1.06 ± 0.032; that for `Nc1ncnc2c1ncn2[C@@H]1O[C@H](CO)[C@@H](O)[C@H]1O` [Adenosine], 1.165 ± 0.0028.

For the compound `Nc1nc(Cl)nc2c1ncn2[C@@H]1O[C@H](CO)[C@@H](O)[C@@H]1F` [Clofarabine], the relative cell viability came to 0.932 ± 0.038. The value for `Nc1nc(F)nc2c1ncn2[C@@H]1O[C@H](CO)[C@@H](O)[C@@H]1O` [Fludarabine] was 0.291 ± 0.0055. The result for `Nc1nc(F)nc2c1ncn2[C@@H]1O[C@H](COP(=O)(O)O)[C@@H](O)[C@@H]1O` [Fludarabine Phosphate] reads 0.214 ± 0.058; that for `Nc1ncnc2c1ncn2[C@@H]1O[C@H](CO)[C@@H](O)[C@@H]1O` [Vidarabine], 1.08 ± 0.033. The compound `CCN(CC)CCOC(=O)c1ccc(N)cc1Cl` [Chloroprocaine HCl] displayed a relative cell viability of 1.15 ± 0.027. In turn, `Nc1nc2c(ncn2COC(CO)CO)c(=O)[nH]1` [Ganciclovir] yielded a relative cell viability of 1.069 ± 0.0057. The compound `O=C(/C=C/N1C[C@H]2C[C@@H]1CN2c1ccccn1)c1ccccc1O` returned a relative cell viability of 1.06 ± 0.02. `COc1ccc(-n2nc(C(N)=O)c3c2C(=O)N(c2ccc(N4CCCCC4=O)cc2)CC3)cc1` [Apixaban] had a relative cell viability of 1.1 ± 0.027. The result for `Cc1coc2c1C(=O)C(=O)c1c-2ccc2c(C)cccc12` [Tanshinone I] reads 1.11 ± 0.051; that for `CO[C@H]1/C=C/O[C@@]2(C)Oc3c(C)c(O)c4c(O)c(c(/C=N/N5CCN(C)CC5)c(O)c4c3C2=O)NC(=O)/C(C)=C\C=C\[C@H](C)[C@H](O)[C@@H](C)[C@@H](O)[C@@H](C)[C@H](OC(C)=O)[C@@H]1C` [Rifampin], 1.049 ± 0.003; that for `O=C(/C=C\n1cnc(-c2cc(C(F)(F)F)cc(C(F)(F)F)c2)n1)NNc1cnccn1`, 0.2768 ± 0.0027. The value for `COc1cc(-c2ncn(/C=C\C(=O)OC(C)C)n2)cc(C(F)(F)F)c1` was 0.26 ± 0.011. The value for `O=C(/C=C\n1cnc(-c2cc(C(F)(F)F)cc(C(F)(F)F)c2)n1)NNc1ccccn1` [Verdinexor (KPT-335)] was 0.3315 ± 0.0025; that for `O=C(/C=C/n1cnc(-c2cc(C(F)(F)F)cc(C(F)(F)F)c2)n1)N1CC(F)(F)C1` was 0.473 ± 0.06. For `CCN(CC)CCNC(=O)c1c(C)[nH]c(/C=C2\C(=O)Nc3ccc(F)cc32)c1C` [Sunitinib Malate], the relative cell viability amounted to 1.11 ± 0.037. The value for `CCN(CC)CCNC(=O)c1c(C)[nH]c(/C=C2\C(=O)Nc3ccc(F)cc32)c1C` [Sunitinib] was 1 ± 0.095; that for `Cc1[nH]nc2ccc(-c3cncc(OC[C@@H](N)Cc4ccccc4)c3)cc12` was 0.5847 ± 0.0027; that for `C[C@]12CC[C@H](O)CC1=CC[C@@H]1[C@@H]2CC[C@]2(C)C(n3cnc4ccccc43)=CC[C@@H]12` [Galeterone] was 1.06 ± 0.14. The value for `CO[C@H]1C[C@@H]2CC[C@@H](C)[C@@](O)(O2)C(=O)C(=O)N2CCCC[C@H]2C(=O)O[C@H]([C@H](C)C[C@@H]2CC[C@H](n3cnnn3)[C@H](OC)C2)CC(=O)[C@H](C)/C=C(\C)[C@@H](O)[C@@H](OC)C(=O)[C@H](C)C[C@H](C)/C=C/C=C/C=C/1C` [Zotarolimus(ABT-578)] was 0.888 ± 0.073. The result for `CC(=O)Oc1cccc2c1C(=O)c1c(OC(C)=O)cc(C(=O)O)cc1C2=O` [Diacerein] reads 1.11 ± 0.023.

The compound `CC1(C)C=C(CN2C/C(=C\c3ccc(F)cc3)C(=O)/C(=C/c3ccc(F)cc3)C2)C(C)(C)N1O` had a relative cell viability of 0.8405 ± 0.0057. The value for `C=CC(=O)N1CC(=Cc2ccc([N+](=O)[O-])cc2)C(=O)C(=Cc2ccc([N+](=O)[O-])cc2)C1` was 0.0554 ± 0.0028; that for `CNC(=O)c1c(F)cccc1Nc1nc(Nc2cc3c(cc2OC)CCN3C(=O)CN(C)C)nc2[nH]ccc12` was 1.06 ± 0.052.
